Hit rate of the full screen: of about 69,000 compounds, about 1,000 (1.4%) showed an effect of 50% or more. Shown is part of a subset that was picked to be rich in strong results.
Test system: Leishmania donovani
Experiment: Leishmania intramacrophage assay
Format: functional, organism-based
Parameters: scale not given: in the data most compounds retested in dose-response had high values

## O=C(c1ccccc1O)N1CCn2c(nnc2C(F)(F)F)C1
30.3 µM, […]
  Percent Effect: -5.557%

## CCN(CC)Cc1cc(=O)n2c(n1)CN(C(=O)c1ccc[nH]1)CCC2
30.3 µM, […]
  Percent Effect: 36.34%

## c1ccc(-c2nnc3ccc(N4CCC5(CCOC5)C4)nn23)cc1 (stereo not drawn)
30.3 µM, […]
  Percent Effect: -7.106%

## CCN(CCCNC(=O)Nc1ccccc1C(C)C)S(C)(=O)=O
30.3 µM, […]
  Percent Effect: 27.9%

## Cn1ccc2c(C(=O)NCCCN3CCCC3)cccc21
30.3 µM, […]
  Percent Effect: 16.97%

## CCN(CC)CCNC(=O)c1ccc(-n2ccc3ccccc32)s1
30.3 µM, […]
  Percent Effect: 95.71%

## O=C(NCCCN1CCCC1=O)c1ccc(-n2ccc3ccccc32)s1
30.3 µM, […]
  Percent Effect: 32.92%

## O=C(NCCCN1CCCCC1)c1ccc(-n2ccc3ccccc32)s1
30 µM, 30.03 µM
  Percent Effect: 94.7%

## CCN(CC)CCNC(=O)c1cnc(C(C)(C)C)s1
30 µM, 30.03 µM
  Percent Effect: 10.1%

## CCC1CN(CC(=O)NCCN(CC)CC)c2ccccc2S1 (stereo not drawn)
30.3 µM, […]
  Percent Effect: 24.72%

## O=C(NCCN1CCOCC1)c1ccc(-n2ccc3ccccc32)s1
30 µM, 30.03 µM
  Percent Effect: 37.35%

## O=C(NCCCN1CCOCC1)c1ccc(-n2ccc3ccccc32)s1
30.3 µM, […]
  Percent Effect: 90.86%

## CCOCCCC(=O)Nc1[nH]nc(-c2ccncc2)c1C
30.3 µM, […]
  Percent Effect: 25.28%

## CC(C)(O)C1CCN(C(=O)Nc2nc(-c3ccccc3)ns2)CC1
30 µM, 30.03 µM
  Percent Effect: 46.85%

## CC(C)(CO)CCCNC(=O)N1CCc2c(F)ccc(F)c2C1
30.3 µM, […]
  Percent Effect: -32.7%

## COc1cc(N2CC[C@H](O)[C@@H]2Cc2cnn(C)c2)ncn1
30 µM, 30.03 µM
  Percent Effect: 12.89%

## COc1ccccc1C(=O)N1C[C@@H]2CCCCN(CC(N)=O)[C@@H]2C1
30.3 µM, […]
  Percent Effect: -33.88%

## O=C(Nc1ccccn1)N(CCO)Cc1ccccc1Br
30 µM
  Percent Effect: 5.548%

## CN1CCN(Cc2ccc(-c3ccc4[nH]ccc4c3)nc2)CC1
30.3 µM, […]
  Percent Effect: -38.55%

## CN1CCN(Cc2ccc(-c3ccc(-c4ccn[nH]4)cc3)nc2)CC1
30.3 µM, […]
  Percent Effect: 8.288%

## CN1CCN(Cc2ccc(-c3ccc(C(N)=O)cc3)nc2)CC1
30.3 µM, […]
  Percent Effect: 77.28%

## CS(=O)(=O)N1CC[C@H]2OCC[C@@]2(C(=O)NCc2ccccn2)C1.O=C(O)C(F)(F)F
30.3 µM, […]
  Percent Effect: 38.61%

## CC(C)N1CC2(CCCN(c3ccccn3)C2)CCC1=O (stereo not drawn)
30.3 µM, […]
  Percent Effect: 24.82%

## CC(C)N1CC2(CCCN(c3ccnc4ccccc34)C2)CCC1=O (stereo not drawn)
30.3 µM, […]
  Percent Effect: 61.79%

## CC(C)N1CC2(CCC1=O)CCN(c1ccnc3ccccc13)CC2
30.3 µM, […]
  Percent Effect: 16.36%

## CN1CCN(C(=O)c2cccc(S(=O)(=O)NCC3(C)COC3)c2)CC1
30.3 µM, […]
  Percent Effect: 33.44%

## COC(=O)COc1cc(NCc2c(C)noc2C)c(Cl)cc1C
30.3 µM, […]
  Percent Effect: 56.06%

## COc1cc(NCc2c(C)noc2C)c(OC)cc1Cl
30.3 µM, […]
  Percent Effect: 13.7%

## COc1cc(Cl)c(NCc2c(C)noc2C)cc1OC
30.3 µM, […]
  Percent Effect: 14.57%

## CN1C(=O)COc2cc(NC(=O)CCc3nc4cccnc4[nH]3)ccc21
30.3 µM, […]
  Percent Effect: 33.08%

## CN1C(=O)COc2ccc(NC(=O)CCc3nc4cccnc4[nH]3)cc21
30.3 µM, […]
  Percent Effect: 53.55%

## O=C(CCc1nc2cccnc2[nH]1)Nc1ccc2c(c1)NC(=O)CO2
30.3 µM, […]
  Percent Effect: 20.44%

## O=C(N[C@@H]1CCN(C(=O)c2cc[nH]c2)C[C@H]1O)c1ccccn1
30.3 µM, […]
  Percent Effect: 4.682%

## CN1CCC(CNC(=O)c2cccc(CN3CCCCCC3)c2)C1 (stereo not drawn)
30.3 µM, […]
  Percent Effect: -20.09%

## CCC[C@H]1CN(S(C)(=O)=O)C[C@@H]1NC(=O)CCOCC
30.3 µM, […]
  Percent Effect: -29.93%

## CCc1ccc(NC(=O)c2n[nH]c(-n3cnnc3)n2)cc1
30.3 µM, […]
  Percent Effect: -23.27%

## Cc1ccc(NC(=O)c2n[nH]c(-n3cnnc3)n2)cc1
30.3 µM, […]
  Percent Effect: 53.89%

## O=C(Nc1ccccc1)c1n[nH]c(-n2cnnc2)n1
30.3 µM, […]
  Percent Effect: 15.16%

## O=C(NCC(O)(c1ccco1)C1CC1)c1ccccc1F (stereo not drawn)
30.3 µM, […]
  Percent Effect: -8.312%

## CCCS(=O)(=O)CCN1CCOC(c2ccsc2)C1 (stereo not drawn)
30.3 µM, […]
  Percent Effect: 22.47%

## CNS(=O)(=O)CC(=O)N1CCC(c2ccc(F)c(F)c2)CC1
30.3 µM, […]
  Percent Effect: 9.155%

## CC(C)c1nnc2n1CCN(C(=O)c1ccc3c(c1)NC(=O)CO3)C2
30.3 µM, […]
  Percent Effect: 10.03%

## O=C(O)C(F)(F)F.O=C(c1ccc(F)cc1)N1C[C@@H]2CCN(c3cccnc3)C[C@@H]2C1
30.3 µM, […]
  Percent Effect: -2.032%

## Fc1cccc(N2C[C@H]3CCN(c4cccnc4)C[C@H]3C2)c1.O=C(O)C(F)(F)F
30 µM, 30.03 µM
  Percent Effect: 57.72%

## O=C(C1CCC1)N1C[C@@H]2CCN(c3cccnc3)C[C@@H]2C1.O=C(O)C(F)(F)F
30.3 µM, […]
  Percent Effect: 7.145%

## CCn1cnnc1C1CCN(C(=O)c2cccc3c2ccn3C)CC1
30 µM, 30.03 µM
  Percent Effect: 34.62%

## CNC(=O)Cc1ccc(NC(=O)NC2(c3cccc(F)c3)CC2)cc1
30.3 µM, […]
  Percent Effect: 15.99%

## O=C(Cc1cccc(O)c1)NC1CCN(c2cccc(Cl)c2)C1 (stereo not drawn)
30.3 µM, […]
  Percent Effect: 5.178%

## Cc1nnc(-c2cccc(N3CCC(NC4CCSC4)CC3)c2)s1 (stereo not drawn)
30.3 µM, […]
  Percent Effect: 17.73%

## Clc1cccc(-c2cccc(N3CCC(NC4CCOCC4)CC3)c2)c1
30.3 µM, […]
  Percent Effect: 97.72%

## Cc1ccc(-c2cccc(N3CCC(NC4CCOCC4)CC3)c2)cc1
30.3 µM, […]
  Percent Effect: 88.48%

## Cc1nc(-c2cccc(N3CCC(NC4CCOCC4)CC3)c2)cs1
30.3 µM, […]
  Percent Effect: 22.64%

## CCc1cccc(N2CCC(NC(=O)C3CCOCC3)CC2)c1
30 µM
  Percent Effect: 8.469%

## CN(C(=O)Cn1nc(-c2cccs2)ccc1=O)C1CCS(=O)(=O)C1 (stereo not drawn)
30 µM, 30.03 µM
  Percent Effect: -0.2404%

## CCn1nc(C)c2nnn(CC(=O)Nc3ccc(C)c(C)c3)c(=O)c21
30.3 µM, […]
  Percent Effect: -87.23%

## COCCN1CCOCC12CCN(c1ccc(C#N)cc1)CC2.O=C(O)C(F)(F)F
30.3 µM, […]
  Percent Effect: 3.251%

## O=C(N[C@@H]1C[C@H]2CC[C@@H]1C2)C1(Oc2ccc(Cl)cc2)CCNCC1
30.3 µM, […]
  Percent Effect: 99.44%

## O=C(N[C@@H]1CCCNC1)C1(Oc2ccc(Cl)cc2)CCNCC1
30.3 µM, […]
  Percent Effect: 12.74%

## CO[C@H]1COC[C@@H]1NC(=O)C1(Oc2ccc(Cl)cc2)CCNCC1
30.3 µM, […]
  Percent Effect: 9.396%

## CCOc1ccc(OCc2nc3c(c(=O)[nH]2)CCNC3)cc1
30.3 µM, […]
  Percent Effect: 15.57%

## COc1ccc(Br)c(C(=O)NCCNc2ccc(C(F)(F)F)cn2)c1
30 µM, 30.03 µM
  Percent Effect: 56.64%

## COc1ccc(C(=O)NCCCNc2ccc(C(F)(F)F)cn2)cc1
30 µM
  Percent Effect: 37.73%

## O=C(NCCCNc1ccc(C(F)(F)F)cn1)c1ccc(F)cc1Br
30 µM
  Percent Effect: 45.44%

Source: ChEMBL document CHEMBL3988442, “University of Dundee, Small-Polar-MMV Screening Library” (2021)
